What is called AC50 is the concentration at which the activity in the assay is half-maximal.

Records with an inconclusive call do not appear. The source made the active and inactive calls. No cut-off is given here; in the data, nearly all actives have AC50 up to about 23 µM.

A short description of this test: viability loss in pontine glioma line – cell-based, SU-DIPG-XIII, MIPE5.0, CellTiter-Glo, qHTS, dose response (AID 1347064).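 For AC50: cells exposed to compound for 48 hours before the viability read.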 Conditions: CellTiter-Glo ATP luminescence. On the technique in general: ATP-based viability assays read luminescence as a measure of living cells.
As to `N#Cc1ccnc(N2C(=O)CC[C@H]2C(=O)N(c2cncc(F)c2)C(C(=O)NC2CC(F)(F)C2)c2ccccc2Cl)c1` (some centres undefined), the outcome was inactive.
On to `Cc1ccc(-c2ccc3ncc4c(c3n2)n(C2CCN(C(=O)[C@H](C)O)CC2)c(=O)n4C)cn1`, for which the AC50 was 0.186 µM (active).
Consider `COc1ccc(N(C)c2nc(C)nc3ccccc23)cc1`, for which the AC50 was 0.00934 µM (active).
In the case of `C1=C/COCc2cc(ccc2OCCN2CCCC2)Nc2nccc(n2)-c2cccc(c2)COC/1`, the concentration at half-maximal activity (AC50) was 2.95 µM (active).
On to `Cc1ncc(NC(=O)c2cccc(C(F)(F)F)c2)cc1-c1cnc(OC2CCOCC2)c(N2CCOCC2)c1`, for which the AC50 was 5.25 µM (active).
As to `CCCC(CCC)C(=O)Nc1ccn([C@@H]2O[C@H](CO)[C@@H](O)C2(F)F)c(=O)n1`, the result was inactive.
With `CN1C(=O)[C@@H](NC(=O)c2n[nH]c(Cc3ccccc3)n2)COc2ccccc21`, the compound was called inactive.
In the case of `O=C(/C=C/c1ccc2ccc(C(F)(F)F)cc2n1)c1ccncc1`, the concentration at half-maximal activity (AC50) was 1.48 µM (active).
For `CC(C)n1cc(-c2ccc3c(c2)N(C)CC3)c2c(NS(=O)(=O)c3ccn(C)n3)ccnc21`, the compound was classed as inactive.
Turning to `CN1CCN(c2ccc(Nc3ncc4cc(C#N)c(=O)n(C5CCCC5)c4n3)cc2)CC1`, the AC50 was 8.33 µM (active).
The same measure, in the same setting: the same measure for `CCn1c(=O)c(-c2ccc(-c3cncs3)cc2Cl)cc2cnc(Nc3ccc(N4CCN(C)CC4)cc3)nc21`: 8.33 µM (active).
As to `CS(=O)(=O)c1ccc(Oc2cc(F)cc(C#N)c2)c2c1[C@H](O)C(F)(F)C2`, the result was inactive.
On to `Cc1ccc(NC(=O)NCc2ccc3c(c2)CN(C2CCC(=O)NC2=O)C3=O)cc1Cl` (centres undefined), for which the AC50 is 0.00296 µM (active).
On to `CNCCn1c(=O)c2cc(OC)c(OC)cc2c2cnc3cc4c(cc3c21)OCO4`, for which the concentration at half-maximal activity (AC50) is 1.71 µM (active).
For the compound `NS(=O)(=O)NCCNc1nonc1C(=Nc1ccc(F)c(Br)c1)NO`, the outcome was inactive.
In the case of `C=CC(=O)N1CCC(Oc2cc3c(Nc4ccc(Cl)c(Cl)c4F)ncnc3cc2OC)CC1`, the half-maximal activity concentration (AC50) was 5.25 µM (active).
The same measure, in the same setting: with `NC(=O)/C(=C/n1cnc(-c2cc(C(F)(F)F)cc(C(F)(F)F)c2)n1)c1cncnc1` the figure was 2.09 µM (active).
In the case of `C=C1C(=O)O[C@H]2C[C@H](C)C(/C=C/C(C)=O)=CC[C@H]12`, the concentration at half-maximal activity (AC50) was 2.63 µM (active).
Same read-out and setting: with `O=C1NC(=O)C(c2cnc3ccccn23)=C1c1cn2c3c(cc(F)cc13)CN(C(=O)N1CCCCC1)CC2` the figure was 16.6 µM (active).
As for `O=C(NC[C@H](O)CN1CCc2ccccc2C1)c1cc(NC2COC2)ncn1`, the compound was classed as inactive.
The same measure, in the same setting: the same measure for `C[C@@H]1CC(=O)Nc2cccc(-c3cnn(C(C)(C)C)c3)c2N1`: “inactive”.
As for `C[C@@H](Oc1cc(C(=O)Nc2ccc(C(=O)N3CCN(C)CC3)cc2)nnc1N)c1c(Cl)ccc(F)c1Cl`, the concentration at half-maximal activity (AC50) was 0.417 µM (active).
In the case of `CC(C)N(CCCNC(=O)Nc1ccc(C(C)(C)C)cc1)C[C@H]1O[C@@H](n2ccc3c(N)ncnc32)[C@H](O)[C@@H]1O`, the call was inactive.
Regarding `Cc1cc(Oc2ccc3nc(COc4ccc(CC5SC(=O)NC5=O)cc4)n(C)c3c2)cc(C)c1N` (centres undefined), the compound was classed as inactive.
Still for that read-out and setting: the same measure for `OC1CCC([C@H](O)C[C@H]2c3c(F)cccc3-c3cncn32)CC1` (some centres undefined): “inactive”.
Regarding `Cn1cc(-c2ccc(S(=O)(=O)n3ccc(/C=C/C(=O)Nc4ccccc4N)c3)cc2)cn1`, the AC50 is 3.32 µM (active).
Same read-out and setting: with `Cc1ccc(NC(=O)Nc2nnc(Sc3ncnc4cc(OCCCN5CCOCC5)ccc34)s2)cc1` the figure was 2.63 µM (active); with `Cc1[nH]c(/C=C2\C(=O)Nc3ccc(F)cc32)c(C)c1C(=O)NC[C@H](O)CN1CCOCC1`, 18.6 µM (active).
As to `CN1CCN(Cc2ccc(Nc3ncc(Cl)c(Nc4ccccc4S(=O)(=O)N(C)C)n3)cc2)CC1`, the AC50 is 0.241 µM (active).
The same measure, in the same setting: the same measure for `O=S(=O)(Nc1ccc(-c2cccnc2)c2cccnc12)c1cccc(C(F)(F)F)c1`: 16.6 µM (active); for `COc1cccc2c1C(=O)c1c(O)c3c(c(O)c1C2=O)C[C@@](O)(/C(CO)=N/NC(=O)CCCCCN1C(=O)C=CC1=O)C[C@@H]3O[C@H]1C[C@H](N)[C@H](O)[C@H](C)O1`: 4.68 µM (active).
For `CC(C)(C)C(=O)CN1C(=O)[C@H](NC(=O)Nc2cccc(C(=O)O)c2)CN(C2CCCCC2)c2ccccc21`, the call was inactive.
Turning to `CC(C)(NS(=O)(=O)c1ccc2c(Cl)cnc(N=C(N)N)c2c1)C(=O)O`, the call was inactive.
With `COC(=O)N(C)c1c(N)nc(-c2nn(Cc3ccccc3F)c3ncccc23)nc1N`, the compound was classed as inactive.
As to `C[C@H]1CN(C[C@H](Cc2ccccc2)C(=O)NCC(=O)O)CC[C@@]1(C)c1cccc(O)c1`, the compound was classed as inactive.
On to `NC[C@@](O)(c1ccc(Cl)cc1)c1ccc(-c2cn[nH]c2)cc1`, for which the half-maximal activity concentration (AC50) is 18.6 µM (active).
Same read-out and setting: with `COc1cc2c3c(n(CCCNCCO)c(=O)c2cc1OC)-c1cc2c(cc1C3=O)OCO2` the figure was 2.95 µM (active).
Still for that read-out and setting: with `CCN1CCN(Cc2ccc(NC(=O)Nc3ccc(Oc4cc(NC)ncn4)cc3)cc2C(F)(F)F)CC1` the figure was 3.32 µM (active); with `Cc1cc(OCCCc2c3n(c4c(-c5c(C)nn(C)c5C)c(Cl)ccc24)[C@H](C)CN(c2cn(C)c4ccc(C(=O)O)cc24)C3=O)cc(C)c1Cl`, 5.25 µM (active).

The record behind these values is PubChem BioAssay.
